Experiment [1] has as its system zebrafish Peroxisome Proliferator-activated Receptor gamma (PPARg), gene 557037. Kind of experiment: ATG_zfPPARg_XSP2: Attagene TRANS-FACTORIAL Multi-Species (XSP2) HepG2 Assay for zebrafish Peroxisome Proliferator-activated Receptor gamma (PPARg) (AID 2283833).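 Also: actives increase reporter signal over DMSO so AC50 reflects activation.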 Put shortly: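 HepG2, transient MRTU transfection, 24 h compound; zfPPARg-GAL4 reporter mRNA by RT-PCR + capillary electrophoresis; gain-of-signal vs DMSO.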

In experiment [2] the test system is turtle Thyroid Hormone Receptor, alpha (TRa), gene 101949057. Kind of experiment: ATG_trTRa_XSP2: Attagene TRANS-FACTORIAL Multi-Species (XSP1) HepG2 Assay for turtle Thyroid Hormone Receptor, alpha (TRa) (AID 2283834).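 Also: hits raise reporter mRNA over the DMSO baseline so AC50 marks activators.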 Put shortly: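 Multiplexed TRANS reporter assay; HepG2 carrying NR-Gal4 constructs treated 24 h. mRNA of the GAL4-UAS reporter quantified via labelled RT-PCR fragments on a genetic analyzer, vs DMSO negative control.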

For experiment [3], the target named is human Thyroid hormone Receptor alpha (TRa), THRA (gene 7067) (UniProt P10827). Kind of experiment: ATG_hTRa_XSP2: Attagene TRANS-FACTORIAL Multi-Species (XSP2) HepG2 Assay for human Thyroid hormone Receptor alpha (TRa) (AID 2283838). Put shortly: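 Reporter transcripts were read by RT-PCR with fluorescent primer extension, HpaI digestion and capillary electrophoresis. These came from HepG2 cells carrying multiplexed TRa-Gal4 TRANS constructs, harvested 24 hours after dosing. The medium also held 6-alpha-fluorotestosterone (3 nM) and norgestrel (1.5 nM), and increases were fitted against DMSO.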

Experiment [4] deals with frog Thyroid hormone Receptor alpha (TRa), thra-a (gene 397942) (UniProt P15204). The experiment in a line: ATG_frTRa_XSP2: Attagene TRANS-FACTORIAL Multi-Species (XSP2) HepG2 Assay for frog Thyroid hormone Receptor alpha (TRa) (AID 2283839). Put shortly:
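Chimeric frog TRα-GAL4 activity in human liver cells measures reporter transcript induction 24 h post-dose. Detection uses RT-PCR, HpaI-digested labelled products and fluorescence capillary electrophoresis; DMSO serves as negative control.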

Experiment [5] has as its target human Thyroid hormone Receptor beta (TRb), THRB (gene 7068) (UniProt P10828). The experiment in a line: ATG_hTRb_XSP2: Attagene TRANS-FACTORIAL Multi-Species (XSP2) HepG2 Assay for human Thyroid hormone Receptor beta (TRb) (AID 2283840).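 Also: actives raise reporter mRNA so potency reflects agonist-like gain of signal.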 Put shortly:
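Gain-of-signal reporter transcription, referenced to DMSO, was measured in transiently transfected HepG2 after 24 h exposure; labeled RT-PCR products were resolved by capillary electrophoresis. Assay medium included 3 nM 6-alpha-fluorotestosterone and 1.5 nM norgestrel.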

The subject of experiment [6] is Sodium/Iodide Symporter (NIS), SLC5A5 (gene 6528). The experiment in a line: CPHEA_Stoker_NIS_Inhibition_RAIU: CPHEA's Radioactive Iodide Uptake (RAIU) Assay for Sodium/Iodide Symporter (NIS) Inhibition, Stoker and Laws Labs (AID 2283841). Put shortly: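 hNIS-HEK293T-EPA cells incubated 2 h at room temperature with compound (0.001–100 uM, 0.5% DMSO) and 329 pM final 125I in HBSS/10 mM HEPES, pH 7.4. Intracellular 125I counted; normalised to DMSO maximal uptake, triplicate, three biological replicates.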

Experiment [7] is described as follows: CPHEA_Stoker_NIS_Cytotoxicity: Cytotoxicity Assessment for CPHEA's Radioactive Iodide Uptake (RAIU) Assay for Sodium/Iodide Symporter (NIS) Inhibition, Stoker and Laws Labs (AID 2283897).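 As to AC50: active means loss of ATP signal versus DMSO meaning cytotoxicity.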 Put shortly:
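hNIS-HEK293T-EPA cells, human NIS expressed in HEK293T, treated 2 h with chemicals (0.001–100 uM, 0.5% final DMSO). ATP content read by CellTiter-Glo luminescence; loss of signal analysed relative to DMSO.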

Experiment [8] deals with zebrafish Thyroid Hormone Receptor alpha (TRa), thraa (gene 30670) (UniProt Q98867). Kind of experiment: ATG_zfTRa_XSP2: Attagene TRANS-FACTORIAL Multi-Species (XSP1) HepG2 Assay for zebrafish Thyroid Hormone Receptor alpha (TRa) (AID 2283832).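 Also: actives raise zebrafish TRa-Gal4 reporter transcript above DMSO baseline.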 Put shortly:
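Chimeric zebrafish TRa-Gal4 activity read in transfected human HepG2 as GAL4-UAS reporter transcripts, 24 h post-dose, via RT-PCR with labeled primer extension and capillary electrophoresis. Medium also carries 3 nM 6-alpha-fluorotestosterone and 1.5 nM norgestrel; DMSO baseline.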

The nature of experiment [9]: ATG_M_61_XSP2: Attagene TRANS-FACTORIAL Multi-Species (XSP2) HepG2 Assay for M61 Transcription Factor (Internal Marker) (AID 2283835; active = hit-call score of the fitted dose curve at least 0.9, where 1 is the maximum; inactive = score below 0.9;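 also: reporter mRNA of an internal background marker read by RT-PCR and capillary electrophoresis; active means a rise in signal above the DMSO baseline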). Put shortly: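 Transient MRTU transfection of human HepG2; 24 h chemical dosing with 3 nM 6-alpha-fluorotestosterone + 1.5 nM norgestrel added for AR stimulation. RNA isolated, RT, PCR, FAM-labelled, HpaI cut, CE read. Positive direction vs DMSO.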

For experiment [10], the target named is zebrafish Thyroid Hormone Receptor beta (TRb), thrb (gene 30607) (UniProt Q9PVE4). The experiment in a line: ATG_zfTRb_XSP2: Attagene TRANS-FACTORIAL Multi-Species (XSP1) HepG2 Assay for zebrafish Thyroid Hormone Receptor beta (TRb) (AID 2283836). Put shortly: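 Reporter transcripts measured by RT-PCR, 6-FAM labelling, HpaI digestion and capillary electrophoresis after 24 h chemical exposure. Human HepG2 cells carry an exogenous zebrafish TRb-GAL4 chimera; medium included 3 nM 6-alpha-fluorotestosterone plus 1.5 nM norgestrel.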

A further experiment deals with PGR (gene 5241) (UniProt P06401). Kind of experiment: TOX21_PR_BLA_Followup_Agonist_ratio: Tox21 HEK293 Progesterone Receptor (PR) Agonism Beta-lactamase Follow-Up Assay, Ratio (AID 2283933). Put shortly:
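Beta-lactamase reporter readout: ratio of cleaved (ch2) to uncleaved (ch1) substrate after 2 h room-temperature loading, following 16 h compound exposure at 37C. Cells were PR-UAS-bla HEK293T in 2% charcoal-stripped FBS medium. Viability was multiplexed by CellTiter-Glo.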

Molecules are shown by their SMILES. Results filed as inconclusive are left out. Activity calls are given as the source filed them. The calls were made as follows, unless noted: active = hit-call score of the fitted dose curve at least 0.9, where 1 is the maximum; inconclusive = response in the unintended direction; inactive = score below 0.9.

Sequence of frog Thyroid hormone Receptor alpha (TRa), thra-a (gene 397942) (P15204 whole entry, looked up, the tested form may be a part): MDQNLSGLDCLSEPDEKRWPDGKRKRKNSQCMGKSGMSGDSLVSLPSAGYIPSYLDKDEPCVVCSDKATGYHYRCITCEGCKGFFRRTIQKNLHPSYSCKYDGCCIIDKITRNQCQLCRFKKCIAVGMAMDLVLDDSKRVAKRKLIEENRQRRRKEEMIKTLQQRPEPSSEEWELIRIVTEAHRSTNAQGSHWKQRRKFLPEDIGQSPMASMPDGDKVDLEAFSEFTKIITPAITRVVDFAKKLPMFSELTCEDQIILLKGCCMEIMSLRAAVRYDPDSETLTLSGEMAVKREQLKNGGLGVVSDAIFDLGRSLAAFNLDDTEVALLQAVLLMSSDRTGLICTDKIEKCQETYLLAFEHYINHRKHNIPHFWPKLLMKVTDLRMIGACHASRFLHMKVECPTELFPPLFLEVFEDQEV
Sequence of human Thyroid hormone Receptor beta (TRb), THRB (gene 7068) (P10828 whole entry, looked up): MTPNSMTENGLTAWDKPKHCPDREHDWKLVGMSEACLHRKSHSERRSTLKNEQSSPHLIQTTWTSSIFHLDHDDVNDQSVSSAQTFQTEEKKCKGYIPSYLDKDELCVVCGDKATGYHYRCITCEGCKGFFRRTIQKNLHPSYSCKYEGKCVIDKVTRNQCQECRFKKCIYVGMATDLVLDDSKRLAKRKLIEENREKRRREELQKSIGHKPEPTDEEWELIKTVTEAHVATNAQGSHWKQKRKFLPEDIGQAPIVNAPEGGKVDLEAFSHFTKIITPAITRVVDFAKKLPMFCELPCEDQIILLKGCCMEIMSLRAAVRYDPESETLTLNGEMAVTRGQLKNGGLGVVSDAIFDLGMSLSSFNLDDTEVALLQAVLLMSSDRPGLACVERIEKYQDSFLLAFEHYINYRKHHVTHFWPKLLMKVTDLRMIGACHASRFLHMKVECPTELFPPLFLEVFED
Sequence of human Thyroid hormone Receptor alpha (TRa), THRA (gene 7067) (P10827 whole entry, looked up, the tested form may be a part): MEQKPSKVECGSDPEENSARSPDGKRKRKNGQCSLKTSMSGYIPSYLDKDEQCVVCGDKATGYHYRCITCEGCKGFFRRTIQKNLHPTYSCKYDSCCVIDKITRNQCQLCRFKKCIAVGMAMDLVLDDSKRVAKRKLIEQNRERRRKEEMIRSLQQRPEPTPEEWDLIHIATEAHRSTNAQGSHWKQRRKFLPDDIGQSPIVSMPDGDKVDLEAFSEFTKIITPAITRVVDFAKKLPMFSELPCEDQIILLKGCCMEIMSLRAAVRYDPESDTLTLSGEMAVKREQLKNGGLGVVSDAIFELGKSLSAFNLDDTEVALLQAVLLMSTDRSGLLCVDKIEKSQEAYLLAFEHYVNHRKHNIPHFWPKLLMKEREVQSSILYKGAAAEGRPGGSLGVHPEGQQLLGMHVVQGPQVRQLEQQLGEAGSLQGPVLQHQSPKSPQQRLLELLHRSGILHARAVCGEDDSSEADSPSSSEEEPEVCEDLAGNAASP
Sequence of zebrafish Thyroid Hormone Receptor alpha (TRa), thraa (gene 30670) (Q98867 whole entry, looked up, the tested form may be a part): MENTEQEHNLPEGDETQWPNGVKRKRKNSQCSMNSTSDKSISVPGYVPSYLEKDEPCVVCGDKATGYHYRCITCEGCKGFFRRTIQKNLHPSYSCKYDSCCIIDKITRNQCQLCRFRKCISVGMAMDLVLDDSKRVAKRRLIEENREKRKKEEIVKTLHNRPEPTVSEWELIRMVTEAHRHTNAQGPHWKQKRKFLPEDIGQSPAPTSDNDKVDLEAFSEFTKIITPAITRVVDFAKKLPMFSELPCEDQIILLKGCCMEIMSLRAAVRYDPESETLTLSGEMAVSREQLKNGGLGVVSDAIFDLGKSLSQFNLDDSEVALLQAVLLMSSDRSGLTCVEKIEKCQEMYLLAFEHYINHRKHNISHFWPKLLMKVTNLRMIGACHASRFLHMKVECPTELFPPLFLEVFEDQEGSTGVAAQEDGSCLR
Sequence of zebrafish Thyroid Hormone Receptor beta (TRb), thrb (gene 30607) (Q9PVE4 whole entry, looked up, the tested form may be a part): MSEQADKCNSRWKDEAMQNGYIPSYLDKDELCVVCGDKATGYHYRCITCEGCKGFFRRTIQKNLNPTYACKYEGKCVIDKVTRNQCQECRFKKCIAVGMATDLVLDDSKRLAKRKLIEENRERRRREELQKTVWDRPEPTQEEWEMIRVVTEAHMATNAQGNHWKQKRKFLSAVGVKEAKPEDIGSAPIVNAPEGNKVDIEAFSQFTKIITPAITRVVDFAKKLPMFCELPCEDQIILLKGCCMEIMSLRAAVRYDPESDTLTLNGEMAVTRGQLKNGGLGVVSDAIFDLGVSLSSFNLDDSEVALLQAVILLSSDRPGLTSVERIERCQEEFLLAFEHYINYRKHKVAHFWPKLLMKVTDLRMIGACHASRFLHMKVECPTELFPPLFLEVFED
Sequence of PGR (gene 5241) (P06401 whole entry, looked up): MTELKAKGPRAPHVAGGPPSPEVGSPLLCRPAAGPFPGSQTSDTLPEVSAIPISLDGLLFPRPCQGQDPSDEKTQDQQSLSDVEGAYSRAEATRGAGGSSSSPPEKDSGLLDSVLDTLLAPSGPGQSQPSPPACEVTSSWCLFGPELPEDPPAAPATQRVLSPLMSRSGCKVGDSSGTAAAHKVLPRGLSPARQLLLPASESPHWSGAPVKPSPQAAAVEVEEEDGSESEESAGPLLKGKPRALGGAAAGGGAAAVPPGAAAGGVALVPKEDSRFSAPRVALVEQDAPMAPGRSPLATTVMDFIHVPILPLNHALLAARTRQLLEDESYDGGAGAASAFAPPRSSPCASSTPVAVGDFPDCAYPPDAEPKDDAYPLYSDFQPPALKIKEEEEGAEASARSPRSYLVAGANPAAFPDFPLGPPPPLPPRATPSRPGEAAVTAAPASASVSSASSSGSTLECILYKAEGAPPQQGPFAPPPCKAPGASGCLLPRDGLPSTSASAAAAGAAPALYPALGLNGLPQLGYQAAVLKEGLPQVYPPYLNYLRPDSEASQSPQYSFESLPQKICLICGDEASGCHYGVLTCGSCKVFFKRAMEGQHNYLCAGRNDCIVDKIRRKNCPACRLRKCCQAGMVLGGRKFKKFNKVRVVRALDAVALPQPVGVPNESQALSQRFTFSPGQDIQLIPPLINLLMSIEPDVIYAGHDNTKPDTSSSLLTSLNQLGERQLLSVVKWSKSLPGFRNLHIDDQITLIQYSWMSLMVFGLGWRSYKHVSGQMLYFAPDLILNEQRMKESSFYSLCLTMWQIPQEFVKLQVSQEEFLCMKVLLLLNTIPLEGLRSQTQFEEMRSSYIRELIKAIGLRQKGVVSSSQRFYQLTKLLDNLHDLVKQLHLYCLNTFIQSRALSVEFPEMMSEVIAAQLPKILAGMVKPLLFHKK

For `CON(C)C(=O)Nc1ccc(Cl)c(Cl)c1`, the compound was called inactive in experiment [1], in [2], in [3], in experiment [4], in experiment [5] and in [6]. Moreover, in experiment [7], the result was inactive.
On to `CS/C(C)=N/OC(=O)N(C)SN(C)C(=O)O/N=C(\C)SC`, for which the outcome in experiment [6] and in experiment [7] was inactive.
Turning to `Fc1ccc(Oc2ccnc3cc(Cl)cc(Cl)c23)cc1`, the AC50 (as a rule, the concentration at which the activity in the assay is half-maximal) in experiment [6] is 31.1 µM (active). Also, the result in [7] was inactive.
As for `C#CCOS(=O)OC1CCCCC1Oc1ccc(C(C)(C)C)cc1` (configuration not stated), the AC50 in experiment [8] was 163 µM (active). The outcome in experiment [1], in [9], in experiment [10], in [4], in [5] and in experiment [6] was inactive. Besides, in experiment [7], the result was inactive.
As to `COC(=O)C(C)Oc1ccc(Oc2ccc(Cl)cc2Cl)cc1` (configuration not stated), the outcome in experiment [6] and in [7] was inactive.
Regarding `N#CC(CCc1ccc(Cl)cc1)(Cn1cncn1)c1ccccc1` (configuration not stated), the AC50 in [6] was 76 µM (active); in experiment [7], 60.2 µM (active). Also, the outcome in the experiment with PGR (gene 5241) was inactive.
In the case of `CC(C)Oc1cc(-n2nc(C(C)(C)C)oc2=O)c(Cl)cc1Cl`, the outcome in [1], in experiment [9], in experiment [3], in [4], in [5] and in experiment [6] was inactive. The result in experiment [7] was inactive. In experiment [2], the AC50 is 16.1 µM (active).
Consider `CCOP(=S)(OCC)SCn1c(=O)oc2cc(Cl)ccc21`, for which the outcome in experiment [8], in experiment [1], in [2], in experiment [9], in experiment [10] and in [3] was inactive. Moreover, the result in experiment [4], in experiment [5] and in experiment [7] was inactive. Also, the AC50 in [6] is 34.5 µM (active).
Take `C=CCC1=C(C)[C@@H](OC(=O)[C@@H]2[C@@H](C=C(C)C)C2(C)C)CC1=O`: in experiment [6], the AC50 is 50 µM (active). In addition, in experiment [7], the result was inactive.
On to `COc1nc(NC(C)C)nc(NC(C)C)n1`, for which the outcome in experiment [6] and in experiment [7] was inactive.
Turning to `Cc1ccc(-c2c(Cl)nc(C#N)n2S(=O)(=O)N(C)C)cc1`, the result in experiment [6] and in experiment [7] was inactive.
With `Oc1ccccc1-c1ccccc1`, the result in [6] and in [7] was inactive.
As for `CCOC(=O)C(Cl)Cc1cc(-n2nc(C)n(C(F)F)c2=O)c(F)cc1Cl` (configuration not stated), the result in [6] and in [7] was inactive.
